Measurements reported in the supplement of paper PMC3334620.
In all, about 33,000 sequences were measured (“E-score (-0.5 to 0.5)”: median about -0.035, highest 2% from about 0.35 on). Many of the other results were omitted from the sample, so the highest values are more common in it than they were.

target: T1, Pdr3 (UniProt P33200); assay: PBM E-score (8-mer binding enrichment) (E-score (-0.5 to 0.5)); higher = stronger / more preferred TF binding; conditions: protein concentration: 200 nM; construct: GST-full length
T1 sequence: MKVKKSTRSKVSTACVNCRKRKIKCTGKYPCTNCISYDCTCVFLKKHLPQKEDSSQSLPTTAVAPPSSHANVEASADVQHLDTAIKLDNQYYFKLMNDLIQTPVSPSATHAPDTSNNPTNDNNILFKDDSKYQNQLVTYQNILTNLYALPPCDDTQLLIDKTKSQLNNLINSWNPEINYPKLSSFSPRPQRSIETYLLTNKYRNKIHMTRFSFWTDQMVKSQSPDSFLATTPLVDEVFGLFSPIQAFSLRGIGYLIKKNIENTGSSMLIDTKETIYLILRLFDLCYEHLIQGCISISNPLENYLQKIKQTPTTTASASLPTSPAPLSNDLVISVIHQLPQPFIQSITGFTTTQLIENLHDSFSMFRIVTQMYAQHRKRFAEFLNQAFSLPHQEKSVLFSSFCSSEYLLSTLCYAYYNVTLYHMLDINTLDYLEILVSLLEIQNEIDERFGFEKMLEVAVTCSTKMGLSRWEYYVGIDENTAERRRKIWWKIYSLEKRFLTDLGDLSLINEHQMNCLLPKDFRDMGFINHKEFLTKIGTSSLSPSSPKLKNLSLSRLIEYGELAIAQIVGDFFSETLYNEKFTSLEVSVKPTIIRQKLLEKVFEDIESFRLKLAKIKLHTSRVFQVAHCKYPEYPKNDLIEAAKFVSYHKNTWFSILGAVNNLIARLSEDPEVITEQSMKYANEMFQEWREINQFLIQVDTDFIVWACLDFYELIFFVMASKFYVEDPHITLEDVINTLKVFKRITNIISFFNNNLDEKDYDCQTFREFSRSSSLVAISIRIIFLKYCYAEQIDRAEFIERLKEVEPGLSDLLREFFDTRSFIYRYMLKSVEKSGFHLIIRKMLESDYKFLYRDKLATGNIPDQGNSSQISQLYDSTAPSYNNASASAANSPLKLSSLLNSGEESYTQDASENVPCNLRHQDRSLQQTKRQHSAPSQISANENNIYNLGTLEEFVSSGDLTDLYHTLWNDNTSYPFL
Protocol: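 Universal 'all 10-mer' protein binding microarrays (Agilent AMADID 015681) probed with GST-tagged S. cerevisiae TFs (full-length or DBD) made by in vitro transcription/translation (PURExpress), about 100-200 nM. Bound TF was detected with fluorescent anti-GST. Each ungapped 8-mer (which stands for itself and its reverse complement) is scored by the PBM enrichment score (E-score), a modified Wilcoxon-Mann-Whitney statistic from -0.5 to +0.5, computed with the Universal PBM Analysis Suite. Scale: above 0.35 generally sequence-specific binding.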

Sequence | PBM E-score
GGGGCGTA | -0.114
CTCCACGA | -0.144
CGCCAGTA | 0.00965
GTCGGAAA | 0.416
ATGGAATG | 0.184
CGAACTCC | 0.132
GCGAGAAA | -0.0403
AAATTCCA | 0.0847
CCCTGAGA | -0.165
ATCAGCGC | 0.207
CCTTTTAG | -0.291
ATCCGGGG | 0.389
CGGAGATA | 0.386
GGTCGACC | 0.38
ACGGAGAA | 0.265
ACGGAAAC | 0.452
ATGGAACA | -0.0996
GTTGCCTA | 0.0329
ACCCGGAG | 0.38
CAATCCCA | -0.105
CCGGGGTA | 0.341
AGCTCCGC | 0.287
AGGAACCG | 0.123
CATTCGGC | 0.145
GACGGGAA | 0.203

Sequence | PBM E-score
ACCTTTAA | -0.0915
AGGAGATA | -0.182
AAGCCGTC | 0.178
CACCGCGC | 0.166
CATTCCGG | 0.451
ATACTCCG | 0.371
TACACGTA | -0.168
CGACCGGC | 0.161
ATCGTTAA | 0.00324
GAGCCGGA | 0.362
ACACAAGC | 0.0653
CCTCAAGC | -0.113
AGAGGGCG | 0.126
ATATCCGG | 0.384
ATTGCACC | -0.0754
GGAACGGA | 0.431
ACGGATCT | 0.271
CACTCCTA | -0.112
AATTTCCC | 0.0432
CGTCCGGA | 0.433
GTGCCCAA | -0.0202
ACCGCGCT | 0.139
TATACGGA | 0.221
ACGAGGCC | -0.0311
ACACCGGA | 0.357

Sequence | PBM E-score
CTCACCAG | -0.147
AGGGAATC | 0.00236
CCGGGACC | 0.413
CCTTGTGA | -0.0319
CGTGCTTA | 0.0586
CGGGGATA | 0.33
CCACAGGA | -0.15
AGATCCAG | 0.112
AGCTCCGG | 0.389
CATCCGGA | 0.426
ACGATTTC | 0.051
CCTGGTCA | -0.169
AACACGGC | 0.154
CGGCAGCC | 0.358
ATGATGGC | 0.0224
AATCCTAG | -0.108
ATAAGAGG | 0.0703
AGCGGCAC | 0.118
GCACCGGC | 0.146
GAGGATCC | 0.235
AAACCAGT | -0.227
CAGGGACA | 0.0593
CCCTGACA | -0.222
GCTGCAAA | -0.0739
GAGCCGCA | 0.044

Sequence | PBM E-score
CCTAGTCG | -0.23
CAGCGGCG | 0.154
AGCTTAAG | -0.0452
ATCGGATC | 0.301
AGAACTCC | 0.0347
ACCCGGGT | 0.446
CACCGCGG | 0.452
CGGAATCC | 0.461
CTAGGTGC | -0.121
AAGGATAC | -0.00551
CTACTTGA | -0.238
ATCCCCGG | 0.386
CACGCGGC | -0.00292
GGCGGACA | 0.185
CTGCCCCA | -0.045
ATGAAGGG | -0.171
CGGAATGC | 0.434
CCTCCGTA | 0.222
AAACTGGC | -0.0559
ACAACACG | 0.0551
CGATCCCA | 0.067
ACGTGAGT | -0.0439
CCGTGGAA | 0.437
AGCGCGGG | 0.324
ATGGAAAA | 0.0967

Sequence | PBM E-score
ATCACGGG | 0.0804
TCGGTAGA | -0.027
CGCCGACG | 0.0962
ATGACGGC | 0.141
CTGAATGC | -0.0711
AAGCGAAG | -0.0806
CATCCCCG | 0.354
ACCGGCTC | 0.122
AACACGGG | 0.116
AGAGTATA | -0.259
CCGGATAC | 0.351
CCTCGAAA | -0.114
GGAAGATA | 0.234
CGGATCAC | 0.391
TGACGGAA | 0.445
AGGAAGGA | -0.363
AGCACGAG | 0.0609
CCGCGGGC | 0.484
ACCGCGCG | 0.397
CTAGAAGC | -0.166
AATTCCCC | 0.203
TACTCAGA | -0.0418
CTTAGGGA | -0.353
AGCGGTAA | 0.045
AACGGAGG | 0.185

Sequence | PBM E-score
AGCCGGGC | 0.137
CCGGGCAC | 0.364
TGCGGAAA | 0.357
ACGAATGC | -0.158
AGGAAACA | -0.0166
ATCATTCC | 0.281
ATTTCCGG | 0.456
GGGAACAC | 0.183
CCGGCTTA | 0.356
GAGGGTTA | -0.131
AAGCCTGT | 0.028
CCTAGTGC | -0.0662
GTAAGAAC | -0.0573
GCGTAGTA | -0.095
CAATAGAG | -0.166
CCGGCAGG | 0.231
ACGTAGCT | -0.31
ACGGAGAG | 0.319
AACCGCTG | -0.114
AAGGGGAG | -0.118
AGGGAACC | -0.00025
CCCGGGCC | 0.397
AGTTGCAC | -0.136
AACCGCGA | 0.277
AAACGTCA | -0.149

Sequence | PBM E-score
ACCGCCCC | 0.148
AGTTGACG | -0.0734
GAACGGCA | 0.256
GCGGATAC | 0.311
AATCGACG | 0.058
ACCGCGCC | 0.128
ACATAGAT | -0.085
GATCCAAA | 0.064
AGCATCGA | -0.0594
TACCGGAA | 0.44
AGGCAGGG | -0.153
AGATTCAG | -0.0749
ATTCCGAA | 0.436
CGGGACAC | 0.245
AGTCCGCA | 0.203
CAAAACCG | 0.00937
AGCTTCGA | -0.102
ATGTCGAC | 0.0706
GTCCTCTA | -0.222
GGGAAATA | 0.0401
AATTTCCT | 0.0149
CGCGGTGC | 0.172
